Most compounds without a hit are left out; they make up all but 12% or so of the library.
RORgamma inh: ROR gamma (mouse) transcription inhibition | Potency, µM (top dose mostly 53.6 µM), inactives show at the top dose activity change, negative = inhibition, most hits filed as inhibitors | P51450 | Drosophila S2 Gal4-RORgamma UAS-luciferase reporter, 20 h | hit rate 5.4% among 310,000 | AID 2551; further: nearly all actives have a fitted effect of over 60% in size
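Drosophila S2 cells stably expressing Gal4-DBD/mouse RORγ fusion under metallothionein promoter plus UAS-luciferase; compound 1 h, then 700 uM CuSO4 induction for 20 h at ambient temperature; inhibition read as reduced luminescence.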
PLK1 PBD inh: PLK1 (human) polo-box domain binding inhibition; Plk1 PBD binding of FITC phosphopeptide, fluorescence polarization; Potency, µM, for the others: max response, negative = inhibition, actives largely listed as inhibitors; AID 720504; P53350; hit rate 2.8% among 360,000; further: series mostly up to about 57 µM; nearly all actives have a fitted effect of over 65% in size
Target sequence (P53350 whole entry, looked up, the tested form may be a part): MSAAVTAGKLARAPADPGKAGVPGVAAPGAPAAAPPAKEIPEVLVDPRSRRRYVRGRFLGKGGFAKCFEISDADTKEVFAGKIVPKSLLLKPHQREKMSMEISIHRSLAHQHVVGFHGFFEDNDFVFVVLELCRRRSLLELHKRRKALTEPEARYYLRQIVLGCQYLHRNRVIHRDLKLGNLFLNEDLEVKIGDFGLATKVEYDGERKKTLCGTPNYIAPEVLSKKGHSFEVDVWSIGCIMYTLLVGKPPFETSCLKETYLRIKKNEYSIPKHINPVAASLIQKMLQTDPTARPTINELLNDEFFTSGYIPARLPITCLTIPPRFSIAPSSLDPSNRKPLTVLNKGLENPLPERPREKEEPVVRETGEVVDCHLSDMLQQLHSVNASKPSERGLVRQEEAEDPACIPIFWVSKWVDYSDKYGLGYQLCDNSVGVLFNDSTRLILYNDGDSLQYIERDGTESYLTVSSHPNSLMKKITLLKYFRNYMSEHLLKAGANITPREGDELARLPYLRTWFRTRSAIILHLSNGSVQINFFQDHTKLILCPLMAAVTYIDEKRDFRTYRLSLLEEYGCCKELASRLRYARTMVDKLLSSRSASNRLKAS
Gal4-VP16 FLuc: counter-screen for ROR gamma inhibitors: Gal4-VP16 reporter. Drosophila S2 Gal4-VP16 UAS-luciferase, luminescence, 20 h. hit rate 3.5% among 310,000. Potency, µM (top dose mostly 53.6 µM), for inactives: at the top dose activity, negative = inhibition, hits mostly inhibitors;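 further: Gal4-VP16 expression switched on by copper sulfate through the metallothionein promoter; nearly all actives have a fitted effect of over 50% in size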
Sfp inh: blocks B. subtilis Sfp PPTase activity; Q9F4F7; Biochemical Sfp PPTase activity, qHTS; Potency, µM, for inactives: largest response in the series, negative = inhibition, usual class: inhibitors; hit rate 3.5% among 310,000;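 further: the enzyme is Sfp with the accession as filed and its product quenches rhodamine fluorescence; 0% = enzyme reaction without inhibitor and -100% = no enzyme wells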
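Fluorescence-quenching assay: 15 nM Sfp-PPTase preincubated 15 min at room temperature with compound, then 5 uM rhodamine-CoA and 12.5 uM BHQ-2-labelled YbbR peptide added. Fluorescence (ex 525/em 598 nm) read at start and after 30 min; difference gives rate.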
ALDH1A1 inh: blocks purified human ALDH1A1 activity; P00352; Purified ALDH1A1, NADH fluorescence, propionaldehyde substrate; Potency, µM (series often up to 75.3 µM), for the others: at the highest dose activity, negative = inhibition, most hits filed as inhibitors; hit rate 7.3% among 220,000; AID 1030; active means well fitted inhibition curve with a large enough effect, not every such curve was filed as active; inconclusive means small, poorly fitted or top-dose-only effect, or another doubt; inactive means no such curve, though single readings can be large or run the other way;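 further: plate controls were no enzyme wells and a reference inhibitor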
* hit, by the source's call; ? = inconclusive; / = no result given; ! = repeats disagree; [ ] = dose if it differs, or a comment. Unless noted, the call rests on the fitted dose curve; in most records, active means well fitted curve in the direction sought with a large enough effect; inconclusive means small, poorly fitted or top-dose-only effect, or another doubt; inactive means no such curve, though single readings can be large; an effect the other way counts as inactive or inconclusive. Unless noted, on the % scale 0 is the no-effect control and ±100 the full control effect; potency means the concentration at half of the fitted maximal effect.

SMILES | RORgamma inh | PLK1 PBD inh | Gal4-VP16 FLuc | Sfp inh | ALDH1A1 inh
Cc1ccc2ncccc2c1NS(=O)(=O)c1ccccc1 | ? | -5% | -3% | 2% | 32µM*
CC(=O)SC1CC2=CC(=O)CC[C@@]2(C)C2CC[C@@]3(C)[C@@H](CC[C@@]34CCC(=O)O4)C12 (stereo partly drawn) | 4% | / | -2% | -4% | 3%
O=C(c1ccc(Cl)c(S(=O)(=O)N2CCCC2)c1)N1CCN(c2ccccc2)CC1 | ? | 13µM* | -1% | 12% | -7%
Cc1ccc2[nH]c(=O)c(C(c3nnnn3CC3CCCO3)N3CCOCC3)cc2c1 (stereo not drawn) | 9% | -17% | -7% | -9% | ?
c1ccc2c(c1)Nc1cc3ccccc3cc1S2 | 1% | -15% | 7% | 6% | -4%
Cc1nonc1C(=O)N/N=C/c1ccccc1 | -3% | 24µM* | 0% | 7% | 11%
CC1=NOC(=O)/C1=C\c1ccc(-c2ccc(Cl)c(C(=O)O)c2)o1 | -19% | 2.1µM* | 7% | 56µM* | 0.89µM*
COc1nc(N)nc2c1ncn2[C@@H]1C[C@H](O)[C@@H](CO)O1 | / | / | / | / | 8%[13.5 µM]
O=C(O)c1ccccc1O[C@@H]1O[C@H](C(=O)O)[C@@H](O)[C@H](O)[C@H]1O | 6% | / | -3% | 8% | /
CC(=O)c1ccc(N2CCN(C(=S)Nc3ccc(Oc4ccccc4)cc3)CC2)cc1 | 3.2µM* | -13% | 4.5µM* | 6% | ?
CCc1ccc2[nH]c(=O)c(CN(CCN(C)C)C(=S)NCc3ccco3)cc2c1 | 2% | -9% | -5% | -15% | ?
O=c1c2ccccc2nc(-c2ccccc2)n1Cc1ccc(Cl)cc1 | ? | 2% | 12% | 11% | 6.3µM*
O=C(CCl)Oc1ccc2occ(C(=O)c3cccs3)c2c1 | 32% | -28% | -17% | -4% | 0.79µM*
c1ccc(-c2cnc(-c3cccnc3)o2)cc1 | ? | ? | -1% | 10% | ?
CCCn1c(SCC(=O)Nc2ccccc2C(=O)OC)nc2c1c(=O)n(C)c(=O)n2C | 14%[0.365 µM] | -9% | / | 23% | -6%
CC(C)(C)Nc1c(-c2ccc(O)cc2)nc2ccc(Cl)cn12 | ? | 2% | ? | 63µM* | ?
CCCCCCCCCCOC(=O)Cn1c(COc2ccccc2OC)[n+](C)c2ccccc21 | ? | -11% | 4.5µM* | 45µM* | /
Cc1ccccc1NC(=S)N(Cc1ccccn1)Cc1ccccc1Cl | 6.3µM* | -1% | ? | 2% | ?
COc1ccc(OC)c2sc(NNC(=O)C3COc4ccccc4O3)nc12 (stereo not drawn) | ? | 3% | -12% | 15% | 2%
COc1cccc([C@@H]2Oc3ccc(Br)cc3C(=O)[C@H]2OC(=O)Nc2ccc(C)c(Br)c2)c1 | 10% | / | -3% | 6% | 12%
CC(=O)Nc1ccc(CN(C)c2c(C)nc3ccc(C(=O)N4CCN(C(C)=O)CC4)cn23)cc1 | / | -7% | / | / | /
O=C(N/N=C/c1coc2ccc(Cl)cc2c1=O)c1cc(O)cc(O)c1 | -44% | 27µM* | -4% | 16% | /
Cc1ccc(-c2csc(NC(=O)CCCc3cccs3)n2)cc1 | -3% | 17µM* | 2% | 18% | 15%
O=C(N/N=C/c1cc([N+](=O)[O-])ccc1O)NC12CC3CC(CC(C3)C1)C2 | 3.5µM* | -6% | ? | 2% | 6%
CC(C)c1ccc(CN2CCC(C(=O)NCc3cccnc3)CC2)cc1 | 1% | -6% | 9% | 79µM* | ?
SMILES | RORgamma inh | PLK1 PBD inh | Gal4-VP16 FLuc | Sfp inh | ALDH1A1 inh
CCn1nc(C)cc1C(=O)Sc1cccc(Cl)c1 | ? | 19µM* | ? | -8% | /
CCOc1cc(N2CCOCC2)c(OCC)cc1NC(=O)COC(=O)c1c(C)noc1C | / | -4% | / | / | /
CN(C)Cc1ccccc1-c1nc(N(C)Cc2ccco2)c2ccccc2n1 | -18% | / | 0% | -11% | -7%
Cc1cc2nc(CCN(Cc3cccnc3)C(=S)Nc3ccccc3)[nH]c2cc1C | 14µM* | -7% | -28% | -1% | ?
CC1(C)CC(=O)C(C=NCCN2CCN(C(=O)NC34CC5CC(CC(C5)C3)C4)CC2)=C(O)C1 | 2% | -7% | 4% | 8% | 16µM*
CCOC(=O)C1(Cc2ccc(Cl)cc2)CCN(Cc2nccn2CC)CC1 | 3.2µM* | -12% | 13µM* | 16% | -3%
C[C@@H](N=C(N)N)C(=O)O | / | / | / | / | 14%[13.5 µM]
O=C1C(Cl)=C(NCc2cccnc2)C(=O)c2ccccc21 | 10µM* | -26% | ? | -11% | /
C=CCn1c(SCC(=O)N2CCc3ccccc3C2)nc2sc(C)c(C)c2c1=O | ? | -6% | -4% | -4% | -11%
COc1ccc(C(=O)N(C)[C@H]2C[C@H]3c4[nH]c5ccccc5c4CCN3C(=O)[C@H]2CO)cc1 | / | 0% | / | / | /
O=C(NC(=S)Nc1nc2ccccc2s1)c1cccs1 | ? | ? | ? | -8% | 3.5µM*
COc1ccc(-c2noc(CCC(=O)O)n2)cc1 | ? | 0% | ? | 4% | 4%
CCOC(=O)c1c(NC(=O)/C=C/C(=O)O)sc(C)c1-c1ccc(Cl)cc1 | -13% | -28% | 6% | 12% | 20µM*
CCn1c(CNC(=O)COc2ccc(C(C)C)cc2)nnc1SCC(=O)Nc1ccccc1C(C)C | 31% | -3% | 20µM* | 4% | ?
O=C1c2cccc3cccc(c23)C(=O)N1CCN1CCN(C(=S)Nc2ccc(Cl)cc2)CC1 | 2.8µM* | -8% | -7% | 6% | -4%
O=C(CNc1cccc2ccccc12)N/N=C/c1ccc([N+](=O)[O-])o1 | 11µM* | -20% | ? | -13% | -4%
Nc1nc(CN2CCN(c3cccc(Cl)c3)CC2)nc(N2CCCc3ccccc32)n1 | 13% | -1% | -27% | 5% | ?
N#CCCCCn1c(-c2cncs2)nc2ccccc21 | -23% | -2% | 7% | 15% | -7%
O=[N+]([O-])c1ccc(O)c(C=Nc2ccc3c(c2)OCCO3)c1 | -40% | 1% | -30% | -9% | ?
COc1ccc(C(=O)C2CCCN(C(=O)C3=CCCC3)C2)c(C)c1 (stereo not drawn) | 14% | -9% | 4% | 12% | ?
O=C(NC(=S)Nc1ccc2oc(=O)ccc2c1)c1cccc(F)c1 | 6.3µM* | -11% | 1% | -9% | /
COCCn1c(=O)c(C)nc2cnc(Oc3ccc(OC)cc3)nc21 | 19% | / | 3% | 8% | -12%
CC(C)NC(=O)c1cc(C2CCCCN2C(=O)c2ccc(C#N)cc2)on1 (stereo not drawn) | / | -3% | / | / | /
Cc1ccc(/C=C/C(=O)c2ccccc2O)cc1 | -20% | -5% | 3% | -17% | /
Cc1cccc(CC(=O)NCCS(=O)(=O)N2CCN(c3ccccc3)CC2)c1 | / | -14% | / | / | /
O=C(Cc1csc(Nc2nc(=S)[nH]c3ccccc23)n1)N1CCN(c2cccc(Cl)c2)CC1 | 1µM* | -13% | 5µM* | 34% | -4%
O=C1CSC(=S)N1/N=C/c1ccc(O)c(O)c1O | -16% | 0.95µM* | -13% | 3.2µM* | /
CCCNC(=O)C1(C)CCCN(Cc2cc(-c3ccccc3)n(C)n2)C1 (stereo not drawn) | / | -5% | / | / | /
Cc1ccc(S(=O)(=O)Nc2ccc(S(=O)(=O)Nc3cc(C)nc(C)n3)cc2)cc1 | -22% | 2% | 7% | -17% | 4µM*
CCC1(C)Cc2sc3c(=O)[nH]c(=S)[nH]c3c2CO1 (stereo not drawn) | -3% | 11µM* | 0% | ? | ?

Source: PubChem BioAssay
